MITF inh = blocks human microphthalmia-associated transcription factor; inhibition, % at 2.6 µM; 650,000 tested, 0.91% active; AlphaScreen MITF homodimerization, bead proximity signal; O75030; in the data active means inhibition above about 50%;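 further: 0% = vehicle wells with protein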
TEAD-YAP inh = TEAD-YAP interaction inhibition; HEK-TIYL cells, TEAD-Gal4/YAP UAS-luciferase luminescence; 640,000 tested, 1.4% active; inhibition, % at 9.12 µM; AID 1259422; in the data active means inhibition above about 32%;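 further: 0% = median of test compound wells and 100% = reference inhibitor wells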
GPR151 ag = activators of human GPR151. 650,000 tested, 1% active. activation, % at 11.2 µM. Q8TDV0. PathHunter beta-arrestin GPR151 cells, luminescence. AID 1508602; in the data active means activation above about 4.9%;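 further: 0% = median of compound wells and 100% = cells with positive control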
FBW7 activator = human FBW7 E3 ligase activation, primary screen; Q969H0; AlphaScreen FBW7–phospho-cyclin E peptide binding, activator screen; normalized activity (activation), % at 26.1 µM; 650,000 tested, 0.13% active; in the data active means normalized activity above about 1.9%;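 further: purified mutant Fbw7 with reduced substrate affinity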
Target sequence (Q969H0 whole entry, looked up): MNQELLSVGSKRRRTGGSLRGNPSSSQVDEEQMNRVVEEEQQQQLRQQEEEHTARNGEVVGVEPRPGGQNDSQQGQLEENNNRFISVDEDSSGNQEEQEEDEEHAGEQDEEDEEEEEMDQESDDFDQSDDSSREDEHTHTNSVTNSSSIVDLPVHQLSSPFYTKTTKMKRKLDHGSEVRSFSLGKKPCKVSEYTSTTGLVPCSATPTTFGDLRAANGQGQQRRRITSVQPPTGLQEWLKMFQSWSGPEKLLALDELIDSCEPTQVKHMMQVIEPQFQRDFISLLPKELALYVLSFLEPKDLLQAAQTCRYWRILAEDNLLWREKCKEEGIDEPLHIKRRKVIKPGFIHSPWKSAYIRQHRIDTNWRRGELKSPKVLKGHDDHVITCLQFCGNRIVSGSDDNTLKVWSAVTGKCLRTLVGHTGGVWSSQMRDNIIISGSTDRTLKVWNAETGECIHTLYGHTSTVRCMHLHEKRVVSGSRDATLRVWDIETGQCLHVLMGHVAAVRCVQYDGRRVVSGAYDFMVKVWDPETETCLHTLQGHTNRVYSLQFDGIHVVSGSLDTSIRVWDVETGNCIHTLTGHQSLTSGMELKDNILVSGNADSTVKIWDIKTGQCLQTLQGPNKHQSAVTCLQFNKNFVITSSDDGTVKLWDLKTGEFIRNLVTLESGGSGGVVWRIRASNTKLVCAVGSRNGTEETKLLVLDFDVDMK
GPR151 conf act = confirmation of human GPR151 activators. GPR151 PathHunter beta-arrestin cells, luminescence, 90 min; % of EA-reagent control over plate median. 6,700 tested, under 10 active. AID 1508609. shares compounds with GPR151 ag. activation, % at 11.2 µM;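 active means mean percent activation across replicates above the confirmation screen cutoff of 4.91%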
GPR119 counter = GPR119 activation, counter-screen for GPR151 activators; shares compounds with GPR151 ag; GPR119 PathHunter beta-arrestin cells, luminescence, 90 min; 0 = compound-well median, 100 = enzyme-acceptor control; activation, % at 11.2 µM; 6,700 tested, 0.3% active; AID 1508611;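 active means mean percent activation in the counterscreen above 29.09%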;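 further: counterscreen on off-target GPR119 to flag nonselective hits from the GPR151 activator screen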
An asterisk follows results filed as active; · = no result shown; ! = not confirmed by another sample. Only some compounds are listed: those with a hit (about 3.4% of all), similar ones and a draw of the others.

SMILES	MITF inh	TEAD-YAP inh	GPR151 ag	FBW7 activator	GPR151 conf act	GPR119 counter
CCc1ccc(NC(=O)C(=O)NNC(=O)c2cccc(OC)c2)cc1	14	9	-1	0	·	·
CCC(=O)N1c2ccccc2-c2nnc(SC)nc2OC1c1ccc(OC)cc1 (stereo unspecified)	1	-1	5.6*	1	2	-9
CCOc1ccc2c(c1)cc(CN(C(=O)C(F)(F)F)C1CCCC1)c1nnnn12	-3	25	0	0	·	·
COc1ccc(C2C(C(=O)NCC3COc4ccccc4O3)c3ccccc3C(=O)N2c2ccc(OC)cc2)cc1 (stereo unspecified)	8	8	7.2*	0	0	-8
O=C(N/N=C/c1ccc([N+](=O)[O-])cc1)c1ccc(Br)cc1	4	-5	7.8*	0	1	-2
Cc1noc(-c2cc(Br)cc(Br)c2O)n1	-7	-6	-1	1	·	·
O=S(=O)(c1ccc(Cl)cc1)N1CCC(Cc2ccccc2)CC1	-6	2	-1	0	·	·
O=C1C=Cc2ccccc2/C1=C/c1[nH]c(=S)[nH]c1O	11	-20	4	0	·	·
CCOc1ccc(CN2CCN(S(=O)(=O)CC)CC2)cc1	42	0	0	0	·	·
CCOC(=O)COc1ccc2c(=O)c(-c3ccccc3F)c(C)oc2c1	0	0	6.2*	0	-1	-3
Brc1ccc2nc(-c3c[nH]c4ccccc34)cn2c1	2	-29	7.1*	0	0	-8
O=C(O)C1CCN(Cc2ccccn2)CC1	-5	0	1	0	·	·
CC(=O)Nc1ccc(S(=O)(=O)Nc2ccc(S(=O)(=O)N3CCc4ccccc43)cc2)cc1	9	17	0	0	·	·
CCCNc1nc(Nc2cc(OC)c(OC)c(OC)c2)nc2c1ncn2-c1ccsc1	-6	23	0	0	·	·
COC(=O)c1c(OCc2ccncc2)cc(=O)n2c1CCN(C(=O)c1ccccc1C)CC2	-19	-17	5.1*	0	1	-2
COCCN(CCOC)S(=O)(=O)c1ccc(C(=O)Nc2nc(-c3ccc(OC)cc3)cs2)cc1	-7	1	-1	0	·	·
CCOc1ccc(/C=N/Nc2snc(SC)c2C#N)cc1	8	-9	1	0	·	·
FC(F)(F)c1cc(-c2ccccc2)n(-c2cc(N3CCCCC3)ncn2)n1	3	0	5.4*	0	0	-8
CCCc1nnc(SCc2ccc(Br)cc2)n1N	0	-8	8.4*	0	-1	10
O=C1C2C(c3ccccc3)OC3(C(=O)c4ccccc4C3=O)C2C(=O)N1c1ccccc1 (stereo unspecified)	-5	-1	0	0	·	·
N#CC1(c2ccccc2)CCc2c(sc3nc[nH]c(=O)c23)C1 (stereo unspecified)	15	-4	0	0	·	·
C/C(=N\NC(=O)CNc1ccccc1Cl)C(C)(C)C	-5	-9	5.9*	0	-1	-4
COC(=O)c1ccc2c(c1)C(C)(C)C1(C=Cc3cc([N+](=O)[O-])ccc3O1)N2C (stereo unspecified)	10	3	5.3*	0	1	10
COc1cccc(/C=C/c2nc3ccccc3c(=O)n2-c2ccc(NC(C)=O)cc2)c1OC	0	3	5.6*	0	1	16
C=CCN1C(=O)c2oc3ccccc3c(=O)c2C1c1cccc([N+](=O)[O-])c1 (stereo unspecified)	-19	-8	5.8*	0	0	-3
SMILES	MITF inh	TEAD-YAP inh	GPR151 ag	FBW7 activator	GPR151 conf act	GPR119 counter
Cc1ccc(OCC(=O)NC23CC4CC(CC(C4)C2)C3)cc1C	5	-43	5.1*	0	0	-10
CCOc1ccccc1C(=O)Oc1coc(CSc2nc(C)cs2)cc1=O	-15	2	1	0	·	·
COCCn1c(=N)c(C(=O)NCc2ccco2)cc2c(=O)n3ccccc3nc21	6	-13	7.3*	0	0	-8
CC(=O)c1c(C)[nH]c(C(=O)N2CCN(c3ccccc3)CC2)c1C	14	5	13*	0	-1	-3
COc1cc(C2Nc3ccccc3NC3=C2C(=O)CC(c2ccccc2Cl)C3)cc(OC)c1OC (stereo unspecified)	16	-1	5.6*	0	0	-3
CC(Oc1cccc(Cl)c1)C(=O)Nc1nccs1 (stereo unspecified)	0	0	6.0*	0	-1	-10
Nc1ccc2oc(-c3ccc(F)cc3)nc2c1	2	-2	-8	0	·	·
O=C(NCc1ccc(Cl)cc1)C(=O)Nc1ccccc1Br	13	-14	-1	0	·	·
CCN1CCN(CCC(=O)Nc2ccccc2)CC1	24	8	-2	2	·	·
CCCN(CCC)C(=O)c1ccc(OCC)cc1	-4	-2	-1	1	·	·
Cc1oc(-c2ccc(Cl)cc2)nc1CS(=O)CC(=O)NC1CCCCC1 (stereo unspecified)	12	-3	8.3*	0	1	-3
O=C(Nc1c(F)cccc1F)N1CCn2cccc2C1c1ccccc1 (stereo unspecified)	2	2	11*	0	-1	-9
COC(=O)CCC(=O)N1CCC(C(Cc2ccccc2)N(C)C(=O)CN(C)C)CC1 (stereo unspecified)	16	-5	0	0	·	·
O=C(NC1CCC1)c1cc(COc2cccc3cnccc23)on1	6	27	0	0	·	·
O=C(NCSC1=NCCS1)c1ccccc1	1	-10	8.2*	0	0	5
CC1CC(=O)N(c2ccc(N3CCCCCC3)c([N+](=O)[O-])c2)C1=O (stereo unspecified)	-1	-6	-1	0	·	·
CCCSc1nnc(NC(=O)c2c(OC)cccc2OC)s1	20	8	0	0	·	·
Cc1ccc(S(=O)(=O)N2CCC(O)(c3cccnc3)CC2)cc1	33	-1	-1	0	·	·
O=C1C(CCCNC(=S)NC2CCCCC2)NC(=S)N1C1CCCCC1 (stereo unspecified)	9	4	9.8*	0	0	-9
CCOc1cc(/C=N/NC(=O)Cn2nnc(-c3ccccc3)n2)ccc1O	7	16	1	0	·	·
Cc1ccc(NC(=O)C(=O)NCC(c2ccc3c(c2)OCO3)N2CCN(C)CC2)c(C)c1 (stereo unspecified)	1	-13	6.5*	0	0	-7
Cc1ccc(C(C)C)c(OC2=NS(=O)(=O)c3cc([N+](=O)[O-])ccc32)c1	16	6	13*	0	-1	-6
COc1ccccc1C(=O)OCC(=O)Nc1ccc(C#N)cc1	17	-9	6.1*	0	1	1

Source: PubChem BioAssay (The Scripps Research Institute Molecular Screening Center)
